Source: PubChem BioAssay (EPA / NIEHS)
Active and inactive are the calls of the source. The calls were made as follows: active = hit-call score of the fitted dose curve at least 0.9, where 1 is the maximum; inactive = score below 0.9.

Legend:
Conditions in all cases: mRNA level, 48 h; actives raise or lower the signal
[1] = read-out: Potassium channel subfamily K member 1 (KCNK1), KCNK1 (gene 3775); test: LTEA_HepaRG_KCNK1: Life Technologies and Expression Analysis (LTEA) Assay for Potassium channel subfamily K member 1 (KCNK1) using HepaRG (AID 2283511)
Summary of the method: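 Human HepaRG cultures receive test chemicals for 48 h in 0.5% DMSO, top concentration 100 uM with half-log dilutions. Induction or suppression of KCNK1 mRNA relative to DMSO is derived by bidirectional fitting of qRT-PCR data.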

[2] = read-out: Keratin 19 (KRT19), KRT19 (gene 3880); test: LTEA_HepaRG_KRT19: Life Technologies and Expression Analysis (LTEA) Assay for Keratin 19 (KRT19) using HepaRG (AID 2283512)
Summary of the method: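 KRT19 transcript levels, measured by Fluidigm qRT-PCR against three housekeeping genes, are fitted for gain or loss of signal relative to DMSO. Human HepaRG cells receive test chemicals (top 100 uM, half-log steps, 0.5% DMSO) for 48 hours.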

[3] = read-out: JUN Transcription Factor, JUN (gene 3725); test: LTEA_HepaRG_JUN: Life Technologies and Expression Analysis (LTEA) Assay for JUN Transcription Factor using HepaRG (AID 2283513)
Summary of the method: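 Gene-expression endpoint: JUN mRNA (qRT-PCR, normalized to three reference genes) in HepaRG cultures treated 48 h with chemicals, duplicate wells, 100 uM maximum with half-log dilutions; bidirectional fitting relative to 0.5% DMSO.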

[4] = read-out: Lipase C (LIPC), LIPC (gene 3990); test: LTEA_HepaRG_LIPC: Life Technologies and Expression Analysis (LTEA) Assay for Lipase C (LIPC) using HepaRG (AID 2283514)
Summary of the method: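 In this multiplexed gene-expression screen, human HepaRG cultures received test chemicals for 48 h across eight concentrations with 100 uM highest, in duplicate. Values reflect LIPC mRNA induction or suppression versus DMSO vehicle, from normalized qRT-PCR.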

[5] = read-out: Lipoprotein lipase (LPL), LPL (gene 4023); test: LTEA_HepaRG_LPL: Life Technologies and Expression Analysis (LTEA) Assay for Lipoprotein lipase (LPL) using HepaRG (AID 2283515)
Summary of the method: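 Concentration-response testing used half-log steps from 100 uM in 0.5% DMSO on human HepaRG cells, 48 h, duplicate wells. Phenobarbital 1 mM served as induction control; LPL mRNA was normalized to ACTB, GAPDH, POLR2A.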

[6] = read-out: MicroRNA 122 (MIR122), gene 406906; test: LTEA_HepaRG_MIR122: Life Technologies and Expression Analysis (LTEA) Assay for MicroRNA 122 (MIR122) using HepaRG (AID 2283516); also: the transcript read is the microRNA miR-122
Summary of the method: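 Changes in transcript abundance, up or down relative to 0.5% DMSO vehicle, were scored after 48 h chemical treatment of HepaRG cells (maximum 100 uM). Quantification used TaqMan qRT-PCR normalized to housekeeping genes.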

[7] = read-out: matrix metalloproteinase-10 (MMP10), MMP10 (gene 4319); test: LTEA_HepaRG_MMP10: Life Technologies and Expression Analysis (LTEA) Assay for matrix metalloproteinase-10 (MMP10) using HepaRG (AID 2283517)
Summary of the method: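 In differentiated HepaRG cultures kept in 0.5% DMSO, test chemicals act for 48 h over an eight-point range with a top dose of 100 uM. Expression is then quantified by TaqMan RT-PCR against ACTB, GAPDH and POLR2A.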

[8] = read-out: MYC, MYC (gene 4609); test: LTEA_HepaRG_MYC: Life Technologies and Expression Analysis (LTEA) Assay for MYC using HepaRG (AID 2283518)
Summary of the method: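 HepaRG, ~100,000 cells/well, collagen I; 48 h plating; serum-free induction medium; 48 h dosing, duplicate, 100 uM top, half-log, 0.5% DMSO; total RNA → qRT-PCR MYC; gain/loss fit vs DMSO.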

[9] = read-out: matrix metalloproteinase-3 (MMP3), MMP3 (gene 4314); test: LTEA_HepaRG_MMP3: Life Technologies and Expression Analysis (LTEA) Assay for matrix metalloproteinase-3 (MMP3) using HepaRG (AID 2283519)
Summary of the method: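 Human liver HepaRG cultures received chemicals (top concentration 100 uM, 0.5% DMSO) for 48 h in duplicate. MMP3 mRNA induction or loss was then assessed via TaqMan qRT-PCR with housekeeping-gene normalisation.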

[10] = read-out: Paternally Expressed 10 (PEG10), PEG10 (gene 23089); test: LTEA_HepaRG_PEG10: Life Technologies and Expression Analysis (LTEA) Assay for Paternally Expressed 10 (PEG10) using HepaRG (AID 2283520)
Summary of the method: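 After 48 h exposure of differentiated HepaRG cells (0.5% DMSO vehicle, eight concentrations up to 100 uM, duplicates), PEG10 mRNA was measured by TaqMan qRT-PCR. Values were normalised to endogenous control genes and analysed bidirectionally against vehicle.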

[11] = read-out: Protein phosphatase 2A (PPP2R4), PTPA (gene 5524); test: LTEA_HepaRG_PPP2R4: Life Technologies and Expression Analysis (LTEA) Assay for Protein phosphatase 2A (PPP2R4) using HepaRG (AID 2283522)
Summary of the method: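 Using HepaRG cultures maintained in 0.5% DMSO, chemicals are tested 48 h at up to 100 uM in duplicate. Induction or suppression of PPP2R4 mRNA, measured by qRT-PCR, is fitted bidirectionally against the vehicle baseline.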

[12] = read-out: Phosphatase and tensin (PTEN), PTEN (gene 5728); test: LTEA_HepaRG_PTEN: Life Technologies and Expression Analysis (LTEA) Assay for Phosphatase and tensin (PTEN) using HepaRG (AID 2283523)
Summary of the method: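 Expression of PTEN is quantified in the human liver line HepaRG following two days of dosing (top concentration 100 uM, half-log dilutions, 0.5% DMSO). Values derive from bidirectional curve fitting relative to DMSO controls.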

[13] = read-out: solute carrier (SLC22A1), SLC22A1 (gene 6580); test: LTEA_HepaRG_SLC22A1: Life Technologies and Expression Analysis (LTEA) Assay for solute carrier (SLC22A1) using HepaRG (AID 2283524)
Summary of the method: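 Transcript induction or suppression of SLC22A1 in human HepaRG cultures is scored after 48 h chemical treatment, with DMSO (0.5%) as baseline for bidirectional fitting. Concentrations span eight half-log points topping at 100 uM.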

[14] = read-out: Pyruvate Dehydrogenase Kinase 4 (PDK4), PDK4 (gene 5166); test: LTEA_HepaRG_PDK4: Life Technologies and Expression Analysis (LTEA) Assay for Pyruvate Dehydrogenase Kinase 4 (PDK4) using HepaRG (AID 2283525)
Summary of the method: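 Eight-point, half-log concentration series (max 100 uM, 0.5% DMSO) applied to differentiated HepaRG cells for 48 h in duplicate. Endpoint: PDK4 mRNA induction or repression by qRT-PCR against DMSO baseline.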

[15] = read-out: NAD(P)H dehydrogenase [quinone] 1 (NQO1), NQO1 (gene 1728); test: LTEA_HepaRG_NQO1: Life Technologies and Expression Analysis (LTEA) Assay for NAD(P)H dehydrogenase [quinone] 1 (NQO1) using HepaRG (AID 2283526)
Summary of the method: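 In this assay, gene expression is read by qRT-PCR after 48 h exposure of HepaRG cells to eight concentrations (max 100 uM, half-log) in 0.5% DMSO. Each chemical runs in duplicate, and activity is scored relative to vehicle.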

[16] = read-out: Nuclear factor erythroid 2-related factor 2 (Homo sapiens) (UniProt Q16236); test: LTEA_HepaRG_NFE2L2: Life Technologies and Expression Analysis (LTEA) Assay for Nuclear factor erythroid 2-related factor 2 (NFE2L2) Transcription Factor using HepaRG (AID 2283527)
Summary of the method: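 Human liver HepaRG line treated in duplicate for 48 h with an eight-point series topping at 100 uM. Gene expression of NFE2L2 by qRT-PCR, bidirectionally fitted against the vehicle control.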

[17] = read-out: succinate dehydrogenase complex iron sulfur subunit B (SDHB), SDHB (gene 6390); test: LTEA_HepaRG_SDHB: Life Technologies and Expression Analysis (LTEA) Assay for succinate dehydrogenase complex iron sulfur subunit B (SDHB) using HepaRG (AID 2283528)
Summary of the method: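 SDHB transcript level read by TaqMan qRT-PCR, housekeeping-normalised (ACTB, GAPDH, POLR2A), after 48 h chemical treatment of plated HepaRG cells; eight concentrations top 100 uM, half-log steps, 0.5% DMSO, duplicates; fitted both directions against DMSO.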

[18] = read-out: Signal transducer and activator of transcription 3 (Homo sapiens) (UniProt P40763); test: LTEA_HepaRG_STAT3: Life Technologies and Expression Analysis (LTEA) Assay for Signal transducer and activator of transcription (STAT3) using HepaRG (AID 2283529)
Summary of the method: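 In this transcriptional endpoint, HepaRG cultures receive test chemicals at up to 100 uM for 48 h, tested in duplicate. STAT3 mRNA is normalized to ACTB, GAPDH and POLR2A.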

[19] = read-out: solute carrier (SLCO1B1), SLCO1B1 (gene 10599); test: LTEA_HepaRG_SLCO1B1: Life Technologies and Expression Analysis (LTEA) Assay for solute carrier (SLCO1B1) using HepaRG (AID 2283530)
Summary of the method: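 HepaRG, serum-free induction medium, 48 h dosing, 8-pt half-log from 100 uM, 0.5% DMSO vehicle, duplicates. Readout: SLCO1B1 mRNA, qRT-PCR, ACTB/GAPDH/POLR2A normalization; up or down fit vs DMSO.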

[20] = read-out: sulfotransferase 2A1 (SULT2A1), SULT2A1 (gene 6822); test: LTEA_HepaRG_SULT2A1: Life Technologies and Expression Analysis (LTEA) Assay for sulfotransferase 2A1 (SULT2A1) using HepaRG (AID 2283531)
Summary of the method: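 Transcript levels of SULT2A1, quantified by qRT-PCR and normalized to three housekeeping genes, serve as the readout. Human HepaRG cultures receive test chemicals for 48 h at up to 100 uM in half-log steps, with 0.5% DMSO vehicle.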

Measured: outcome

Nuclear factor erythroid 2-related factor 2 (Homo sapiens), sequence (Q16236 whole entry, looked up): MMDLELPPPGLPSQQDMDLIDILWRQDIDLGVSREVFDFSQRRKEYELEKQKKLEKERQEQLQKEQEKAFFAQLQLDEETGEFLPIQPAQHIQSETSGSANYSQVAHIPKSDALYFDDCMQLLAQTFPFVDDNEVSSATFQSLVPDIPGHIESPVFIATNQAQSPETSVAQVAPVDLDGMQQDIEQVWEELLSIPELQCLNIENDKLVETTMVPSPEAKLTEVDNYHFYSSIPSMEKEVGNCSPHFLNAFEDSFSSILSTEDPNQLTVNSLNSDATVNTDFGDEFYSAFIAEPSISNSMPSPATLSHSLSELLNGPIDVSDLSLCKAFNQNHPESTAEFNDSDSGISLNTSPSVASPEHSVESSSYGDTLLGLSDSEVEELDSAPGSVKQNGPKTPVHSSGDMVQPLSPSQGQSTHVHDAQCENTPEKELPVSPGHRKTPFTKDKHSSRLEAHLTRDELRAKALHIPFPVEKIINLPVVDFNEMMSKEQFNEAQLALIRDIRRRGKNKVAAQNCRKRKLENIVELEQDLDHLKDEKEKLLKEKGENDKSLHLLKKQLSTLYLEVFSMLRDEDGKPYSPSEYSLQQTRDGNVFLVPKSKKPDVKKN
Signal transducer and activator of transcription 3 (Homo sapiens), sequence (P40763 whole entry, looked up): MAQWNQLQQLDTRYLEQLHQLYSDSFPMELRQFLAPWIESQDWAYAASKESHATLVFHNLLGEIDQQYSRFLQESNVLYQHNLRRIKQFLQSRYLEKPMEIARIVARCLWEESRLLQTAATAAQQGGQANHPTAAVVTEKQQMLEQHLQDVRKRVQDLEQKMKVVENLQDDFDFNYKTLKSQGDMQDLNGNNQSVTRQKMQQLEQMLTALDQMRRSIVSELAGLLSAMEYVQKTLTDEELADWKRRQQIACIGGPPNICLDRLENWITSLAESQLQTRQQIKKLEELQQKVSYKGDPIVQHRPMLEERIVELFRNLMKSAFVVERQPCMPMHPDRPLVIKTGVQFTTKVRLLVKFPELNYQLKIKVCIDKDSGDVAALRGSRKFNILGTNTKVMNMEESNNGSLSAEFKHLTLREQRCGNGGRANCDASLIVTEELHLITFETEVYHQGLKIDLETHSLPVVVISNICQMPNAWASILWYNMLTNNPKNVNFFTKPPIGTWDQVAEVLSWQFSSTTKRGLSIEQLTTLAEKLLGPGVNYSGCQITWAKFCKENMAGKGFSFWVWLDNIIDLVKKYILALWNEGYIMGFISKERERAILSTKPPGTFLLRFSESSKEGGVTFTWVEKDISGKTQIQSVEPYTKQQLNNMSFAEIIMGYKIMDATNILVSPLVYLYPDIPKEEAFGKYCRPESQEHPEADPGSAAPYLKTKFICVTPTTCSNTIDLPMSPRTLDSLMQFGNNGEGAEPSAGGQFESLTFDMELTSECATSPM

N#CCCCCC#N
inactive: all assays above

O=[N+]([O-])c1ccc(Cl)cc1
inactive: all assays above
